{
  "source": "paper PMC7819943",
  "about": "“Rice protein-binding microarrays: a tool to detect cis-acting elements near promoter regions in rice”",
  "note": "Over roughly 39,000 sequences, “fluorescence intensity (a.u.)” has its median near 4,300; the highest 2% begin near 39,000. This is one part of a sample in which the highest values are shown more often than they occur.",
  "data": [
    {"target": "T1, OsSMF1 (Oryza sativa, UniProt Q6ZLB0 1-436)", "T1 sequence": "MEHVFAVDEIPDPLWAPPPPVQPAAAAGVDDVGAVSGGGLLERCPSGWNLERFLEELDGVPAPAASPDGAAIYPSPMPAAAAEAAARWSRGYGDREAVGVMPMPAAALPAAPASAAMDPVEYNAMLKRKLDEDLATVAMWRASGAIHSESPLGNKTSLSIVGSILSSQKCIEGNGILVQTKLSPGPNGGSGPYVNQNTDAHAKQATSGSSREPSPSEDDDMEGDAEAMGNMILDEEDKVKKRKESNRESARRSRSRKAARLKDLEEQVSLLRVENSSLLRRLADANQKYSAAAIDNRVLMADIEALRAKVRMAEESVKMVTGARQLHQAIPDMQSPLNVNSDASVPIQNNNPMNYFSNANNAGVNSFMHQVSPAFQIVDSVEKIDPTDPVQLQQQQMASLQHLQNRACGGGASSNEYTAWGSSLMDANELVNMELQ", "assay": "protein-binding microarray (RPBM); PBS, 2% BSA, 51.3 ng/ul salmon testes DNA, 50 uM zinc acetate, 200 nM TF, 25 C, 1 h; high values mean tight binding", "conditions": "protein: recombinant; tags: N-terminal polyhistidine and DsRed monomer fusion (pET32a); chain copies: 2; label: CyDye5-dUTP incorporated in the synthesized complementary strand; 3' TTTTT single-stranded linker to array surface; dsDNA, one strand shown", "procedure,_shortened": "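Transcription factors were each fused at the N-terminus to a polyhistidine tag plus DsRed and expressed in E. coli BL21-CodonPlus before Ni–NTA purification. Binding to a double-stranded custom Agilent array was carried out with 200 nM protein at 25 °C for 1 h in PBS, 2% BSA, salmon testes DNA and 50 µM zinc acetate. The binding signal is per-feature fluorescence intensity, in arbitrary units, on an Axon 4000B scanner.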", "values": [
      {"sequence": "TACTTAAGTGCCAAGTGTCAAAGTGTGTGTGGTTTTCTGCCGGAGTCACCTAGTGCAG", "binding signal": "4130 fluorescence intensity (a.u.)"},
      {"sequence": "AGTAGTGAGGTTGAGGCATAAGTACATTGAATTGAATTGACGGAGTCACCTAGTGCAG", "binding signal": "44100 fluorescence intensity (a.u.)"},
      {"sequence": "GGCGGCACAGGTCGCCGTCGTCGCCACCGACGCGGCGTCGCGGAGTCACCTAGTGCAG", "binding signal": "3730 fluorescence intensity (a.u.)"},
      {"sequence": "CAGCTACCTCAGCGCCAACCGGACTGGCGCTGAGGTGGGACGGAGTCACCTAGTGCAG", "binding signal": "39200 fluorescence intensity (a.u.)"},
      {"sequence": "TTATTCATACATGTCACTGCCAGGCTGCTGTCTACTTCTTCGGAGTCACCTAGTGCAG", "binding signal": "4950 fluorescence intensity (a.u.)"},
      {"sequence": "GATTTCTTTCTGCCGTCATCTTCGAATATCCATGACTCGCCGGAGTCACCTAGTGCAG", "binding signal": "3840 fluorescence intensity (a.u.)"},
      {"sequence": "CCTCCGCCTTGTCCGCGTCCACGTCCACGGCCGCCGCCACCGGAGTCACCTAGTGCAG", "binding signal": "6310 fluorescence intensity (a.u.)"},
      {"sequence": "AGTTGACGTGGCATACTGACACGTGGGCCCCATGTGGGTTCGGAGTCACCTAGTGCAG", "binding signal": "24900 fluorescence intensity (a.u.)"},
      {"sequence": "ATTAAGCACTACGTCAGATATGATTGGCCATCATTGCATTCGGAGTCACCTAGTGCAG", "binding signal": "3150 fluorescence intensity (a.u.)"},
      {"sequence": "GACCCAGCAAGCAAGAGCGTCTAGTCACCTCAACCACGAACGGAGTCACCTAGTGCAG", "binding signal": "6180 fluorescence intensity (a.u.)"},
      {"sequence": "CTTTGGCTTTTAGCCATAGACTTTGATCCATGAGTTAGAACGGAGTCACCTAGTGCAG", "binding signal": "40900 fluorescence intensity (a.u.)"},
      {"sequence": "AATTGATCTTCAGAGCCCACGTAGGTATTAGACTTTCCTACGGAGTCACCTAGTGCAG", "binding signal": "6290 fluorescence intensity (a.u.)"},
      {"sequence": "TGTTGCTCGGCCAAACGTACACACAGTTCGTTATATATCGCGGAGTCACCTAGTGCAG", "binding signal": "12100 fluorescence intensity (a.u.)"},
      {"sequence": "ACAAACTTCCAACTTTTCTATCACATCGTTCCAATTTCAACGGAGTCACCTAGTGCAG", "binding signal": "22100 fluorescence intensity (a.u.)"},
      {"sequence": "TGGGCGAGGAAGATATGAGTGTGAAAGGATGGAGGGCCCACGGAGTCACCTAGTGCAG", "binding signal": "32900 fluorescence intensity (a.u.)"},
      {"sequence": "ATATATACCTGCATACACTAGACTAGTATAATACCTGGCACGGAGTCACCTAGTGCAG", "binding signal": "3530 fluorescence intensity (a.u.)"},
      {"sequence": "CAGTCCACATAACCTGAACCCAGCGTCAATCCGCAAGCAACGGAGTCACCTAGTGCAG", "binding signal": "40200 fluorescence intensity (a.u.)"},
      {"sequence": "TTCCTCGCCAACGTAAGCCAATAACATTGTGACGCAATCTCGGAGTCACCTAGTGCAG", "binding signal": "5820 fluorescence intensity (a.u.)"},
      {"sequence": "TTTCTCTGAACGACCGGCCACGTTAAACTAAGGCCAAGTCCGGAGTCACCTAGTGCAG", "binding signal": "65500 fluorescence intensity (a.u.)"},
      {"sequence": "ACGCGCGGGCGTGGCTGACGTGGCCCGGAGAAGGCGGAGGCGGAGTCACCTAGTGCAG", "binding signal": "5770 fluorescence intensity (a.u.)"},
      {"sequence": "ACCTCCGGCCCACGGACGCGACGCGCTTACACACATGGCCCGGAGTCACCTAGTGCAG", "binding signal": "3580 fluorescence intensity (a.u.)"},
      {"sequence": "AGCGAGACACTTTGAGATTTAGTATGAGTCATGTAAATTACGGAGTCACCTAGTGCAG", "binding signal": "7830 fluorescence intensity (a.u.)"},
      {"sequence": "AAACAAAGTGGCACAGATAAAATGGAACATAGAAGTGGCACGGAGTCACCTAGTGCAG", "binding signal": "40700 fluorescence intensity (a.u.)"},
      {"sequence": "CGGTATCGACGCAGCGTCTGAATGCAAGGGCCCGTGGTCACGGAGTCACCTAGTGCAG", "binding signal": "27400 fluorescence intensity (a.u.)"},
      {"sequence": "TCCCGAAACCCGACACGCGGCACCGATCGATCGATCGATCCGGAGTCACCTAGTGCAG", "binding signal": "3240 fluorescence intensity (a.u.)"},
      {"sequence": "TTCGAGCAACTCTACCTGGATCCAGACCAACCCCAGTAGACGGAGTCACCTAGTGCAG", "binding signal": "50400 fluorescence intensity (a.u.)"},
      {"sequence": "CTGTAGCAAATTAGAAGCAAAAGTGTTAGTTCAAATTGTGCGGAGTCACCTAGTGCAG", "binding signal": "3320 fluorescence intensity (a.u.)"},
      {"sequence": "CATGTCAGGACGCCACGTCATCATGCTCTCTCTTTCCCCTCGGAGTCACCTAGTGCAG", "binding signal": "33600 fluorescence intensity (a.u.)"},
      {"sequence": "GCCGCTGCACCGCCCCAGCCTCCTCCTCCCCACCGATGCCCGGAGTCACCTAGTGCAG", "binding signal": "3150 fluorescence intensity (a.u.)"},
      {"sequence": "AAATGTAGTTGTAAAATCCACAAAATAGTCTAGTCAGAAGCGGAGTCACCTAGTGCAG", "binding signal": "3340 fluorescence intensity (a.u.)"},
      {"sequence": "CAAGAGAAAATAGCCAAAATAATAGCAGTAAGAACACAATCGGAGTCACCTAGTGCAG", "binding signal": "15400 fluorescence intensity (a.u.)"},
      {"sequence": "GGGAAGAGAGAAGAGACGAAACAGGGAGGAGGGGATTGGGCGGAGTCACCTAGTGCAG", "binding signal": "3320 fluorescence intensity (a.u.)"},
      {"sequence": "CACGGCCTCACCTCCCAGCCCGCGAGCACCGGCGGACGGACGGAGTCACCTAGTGCAG", "binding signal": "42400 fluorescence intensity (a.u.)"},
      {"sequence": "CATCATCATCTCTTCTCCTCTCTCTCTCTCTTTCCTTTTCCGGAGTCACCTAGTGCAG", "binding signal": "8580 fluorescence intensity (a.u.)"},
      {"sequence": "AGTATGAAAGACCTGAGGATGACCCGGATTATATTCCTATCGGAGTCACCTAGTGCAG", "binding signal": "3320 fluorescence intensity (a.u.)"},
      {"sequence": "CTGCGTTACTTCGACATTGCCCGACGTGTTGACTGTGTTGCGGAGTCACCTAGTGCAG", "binding signal": "4070 fluorescence intensity (a.u.)"},
      {"sequence": "CCAAAATGAGTTGAAATGAATTTTGTATGCATTTTATAAACGGAGTCACCTAGTGCAG", "binding signal": "6000 fluorescence intensity (a.u.)"},
      {"sequence": "AAGTCAGGGTGTCCACGTCATCACCCTCCCTCTTTCTCCTCGGAGTCACCTAGTGCAG", "binding signal": "55700 fluorescence intensity (a.u.)"},
      {"sequence": "ACCGCATCACATCAAGCATCCACCAACCAACCCAACAACACGGAGTCACCTAGTGCAG", "binding signal": "3910 fluorescence intensity (a.u.)"},
      {"sequence": "CATGGTATTGTTTGATGCCAACTGAATTGATACAATGTGACGGAGTCACCTAGTGCAG", "binding signal": "20500 fluorescence intensity (a.u.)"},
      {"sequence": "GGTTGGTATTAACCGCTGATGGTGAATGCCAACCTCAGAACGGAGTCACCTAGTGCAG", "binding signal": "51200 fluorescence intensity (a.u.)"},
      {"sequence": "AACCAACGGTCGCTGTTACGCCACGTCACCTCACCGACGCCGGAGTCACCTAGTGCAG", "binding signal": "39200 fluorescence intensity (a.u.)"},
      {"sequence": "CGTCGTCGCCGCCGCCGCCCTCTGCGTCGACGCTGCGGCACGGAGTCACCTAGTGCAG", "binding signal": "3220 fluorescence intensity (a.u.)"},
      {"sequence": "AAGCGATGGAAGCAGCAGACGTGTCGCACGGGAATTTGAGCGGAGTCACCTAGTGCAG", "binding signal": "5240 fluorescence intensity (a.u.)"},
      {"sequence": "GGTTTAACCGTTTGGTAGCTGACATGTGCGCCTGGGCATACGGAGTCACCTAGTGCAG", "binding signal": "3380 fluorescence intensity (a.u.)"},
      {"sequence": "CGCGGCGGCGGCGGCGCGAAGGCACGTGGCACGGCGCCGCCGGAGTCACCTAGTGCAG", "binding signal": "3420 fluorescence intensity (a.u.)"},
      {"sequence": "TGAACACGAACGCGACGCTTCTTCTGTCACGTACGCCCGTCGGAGTCACCTAGTGCAG", "binding signal": "3200 fluorescence intensity (a.u.)"},
      {"sequence": "CGGAAACAGATCATCAAACCCATACGTCAGTGATCCAAGTCGGAGTCACCTAGTGCAG", "binding signal": "3410 fluorescence intensity (a.u.)"},
      {"sequence": "AAAGTCATGTCATCACGTATATATCACGTATACATATATACGGAGTCACCTAGTGCAG", "binding signal": "4080 fluorescence intensity (a.u.)"},
      {"sequence": "CCACGTGTCAGCATTGCCACATCAGCTTCCTCTCTCTTTTCGGAGTCACCTAGTGCAG", "binding signal": "24100 fluorescence intensity (a.u.)"},
      {"sequence": "GGGCTCCCTCCACCGCCGCCTCCGCCACCGCCTCGCCGCCCGGAGTCACCTAGTGCAG", "binding signal": "3150 fluorescence intensity (a.u.)"},
      {"sequence": "TTTTAGGTAGAATGGTCCTGTTGGATCATCATATCAATGACGGAGTCACCTAGTGCAG", "binding signal": "43400 fluorescence intensity (a.u.)"},
      {"sequence": "ACTATGGATATCTGTTTTAGCTGACATGGCATCCTACTCACGGAGTCACCTAGTGCAG", "binding signal": "8140 fluorescence intensity (a.u.)"},
      {"sequence": "CCTAAAATACATGACCAGCCCACACAGGACTTAACCCACACGGAGTCACCTAGTGCAG", "binding signal": "3230 fluorescence intensity (a.u.)"}
    ]}
  ]
}
